# System: RIVA
# Experiment: growth inhibition by drug alone (1 - RLU/untreated control) (fraction); higher = stronger inhibition
# Conditions: 177Lu-lilotomab satetraxetan 0 ug/ml
# Description: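 RIVA (RI-1) ABC-DLBCL cells were pretreated or not for 18 h with 0.5 ug/ml 177Lu-lilotomab satetraxetan (600 MBq/mg), washed and seeded (3000 cells/well) on 384-well plates pre-printed with the Selleck Cambridge Cancer Compound library. Viability was read by RealTime-Glo luminescence on days 3-6 after seeding. Effect = 1 - RLU/mean RLU of the 48 untreated no-drug control wells per plate; Bliss score = (M-E)/(1-Fa).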
Compound,"growth inhibition by drug alone (10 nM, time (day): 3)","growth inhibition by drug alone (10 nM, time (day): 4)","growth inhibition by drug alone (10 nM, time (day): 5)","growth inhibition by drug alone (10 nM, time (day): 6)","growth inhibition by drug alone (100 nM, time (day): 3)","growth inhibition by drug alone (100 nM, time (day): 4)","growth inhibition by drug alone (100 nM, time (day): 5)","growth inhibition by drug alone (100 nM, time (day): 6)"
C=C1C[C@@H]2[C@H](CC[C@]3(C)C(=O)CC[C@@H]23)[C@@]2(C)C=CC(=O)C=C12 [Exemestane],0.0187,0.00346,-0.0171,-0.272,-0.247,-0.223,-0.21,-0.228
CC(O)(CS(=O)(=O)c1ccc(F)cc1)C(=O)Nc1ccc(C#N)c(C(F)(F)F)c1 (stereo not given) [Bicalutamide (Casodex)],0.121,0.0197,-0.0376,-0.206,0.0203,-0.00253,-0.0289,-0.0827
CN(C)CCN(C)CCc1ccc(Cl)c(Cl)c1,-0.216,-0.209,-0.338,-0.472,-0.276,-0.227,-0.333,-0.453
O=C(O)c1nn(Cc2ccc(Cl)cc2Cl)c2ccccc12 [Lonidamine],0.0283,0.0585,0.0114,-0.393,-0.419,-0.301,-0.332,-0.381
CC1=C2C[C@H]3[C@@H](CC=C4C[C@@H](O)CC[C@@]43C)[C@@H]2CC[C@]12O[C@@H]1C[C@H](C)CN[C@H]1[C@H]2C [Cyclopamine],-0.0274,0.0131,-0.0438,-0.264,0.0149,0.0126,-0.0321,-0.131
